Of roughly 7,900 targets only a part is listed; those with a hit were picked by preference. About 0.6% of all pairs of compound and target were hits. Unmarked numbers belong to inactive results.

UniProt Q8NBA8, sequence (Q8NBA8 whole entry, looked up): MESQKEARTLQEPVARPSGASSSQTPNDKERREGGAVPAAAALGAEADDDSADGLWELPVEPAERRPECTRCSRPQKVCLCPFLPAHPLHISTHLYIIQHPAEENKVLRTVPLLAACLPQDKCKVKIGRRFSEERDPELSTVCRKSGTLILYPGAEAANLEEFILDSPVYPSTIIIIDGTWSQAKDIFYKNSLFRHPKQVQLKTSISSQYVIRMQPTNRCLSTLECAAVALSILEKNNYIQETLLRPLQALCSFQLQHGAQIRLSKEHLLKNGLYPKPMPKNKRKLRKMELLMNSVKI
UniProt Q5QP82, sequence (Q5QP82 whole entry, looked up): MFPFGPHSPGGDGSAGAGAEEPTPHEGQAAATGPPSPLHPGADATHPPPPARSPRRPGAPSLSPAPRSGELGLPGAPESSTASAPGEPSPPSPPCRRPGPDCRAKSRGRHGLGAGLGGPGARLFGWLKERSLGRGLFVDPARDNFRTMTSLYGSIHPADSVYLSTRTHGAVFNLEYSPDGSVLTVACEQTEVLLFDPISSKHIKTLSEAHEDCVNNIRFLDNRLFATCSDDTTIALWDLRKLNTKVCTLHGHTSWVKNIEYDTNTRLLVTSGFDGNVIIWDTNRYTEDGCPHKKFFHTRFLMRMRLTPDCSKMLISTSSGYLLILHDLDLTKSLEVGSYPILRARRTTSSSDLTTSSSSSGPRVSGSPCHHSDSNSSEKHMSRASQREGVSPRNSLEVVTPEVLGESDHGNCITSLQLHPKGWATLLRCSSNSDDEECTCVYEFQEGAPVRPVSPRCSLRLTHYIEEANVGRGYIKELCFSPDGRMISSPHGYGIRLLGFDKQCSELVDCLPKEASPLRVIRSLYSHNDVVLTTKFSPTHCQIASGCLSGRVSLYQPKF
UniProt Q96EV8, sequence (Q96EV8 whole entry, looked up): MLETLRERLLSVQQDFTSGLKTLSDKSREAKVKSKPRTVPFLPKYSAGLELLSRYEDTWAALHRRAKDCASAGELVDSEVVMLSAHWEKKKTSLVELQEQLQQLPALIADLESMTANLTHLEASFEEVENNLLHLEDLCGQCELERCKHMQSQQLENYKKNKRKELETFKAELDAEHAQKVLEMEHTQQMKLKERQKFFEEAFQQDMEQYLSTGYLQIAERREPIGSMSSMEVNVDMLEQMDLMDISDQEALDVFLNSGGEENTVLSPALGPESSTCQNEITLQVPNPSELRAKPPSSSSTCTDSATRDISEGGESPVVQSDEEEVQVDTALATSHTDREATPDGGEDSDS
UniProt O60573, sequence (O60573 whole entry, looked up): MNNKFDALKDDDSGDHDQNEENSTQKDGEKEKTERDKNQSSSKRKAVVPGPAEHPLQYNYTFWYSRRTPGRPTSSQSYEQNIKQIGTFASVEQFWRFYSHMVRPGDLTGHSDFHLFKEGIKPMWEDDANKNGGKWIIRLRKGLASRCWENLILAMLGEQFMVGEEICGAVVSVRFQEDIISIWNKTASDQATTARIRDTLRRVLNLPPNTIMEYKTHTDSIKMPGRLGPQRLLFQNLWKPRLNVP
UniProt Q96GG9, sequence (Q96GG9 whole entry, looked up): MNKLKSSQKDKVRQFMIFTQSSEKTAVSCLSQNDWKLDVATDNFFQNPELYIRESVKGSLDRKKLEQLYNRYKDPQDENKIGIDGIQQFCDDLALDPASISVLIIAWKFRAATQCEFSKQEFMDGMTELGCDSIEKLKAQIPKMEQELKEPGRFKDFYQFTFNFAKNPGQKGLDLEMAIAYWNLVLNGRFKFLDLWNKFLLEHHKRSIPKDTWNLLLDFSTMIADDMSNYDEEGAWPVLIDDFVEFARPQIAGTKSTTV
UniProt Q99615, sequence (Q99615 whole entry, looked up): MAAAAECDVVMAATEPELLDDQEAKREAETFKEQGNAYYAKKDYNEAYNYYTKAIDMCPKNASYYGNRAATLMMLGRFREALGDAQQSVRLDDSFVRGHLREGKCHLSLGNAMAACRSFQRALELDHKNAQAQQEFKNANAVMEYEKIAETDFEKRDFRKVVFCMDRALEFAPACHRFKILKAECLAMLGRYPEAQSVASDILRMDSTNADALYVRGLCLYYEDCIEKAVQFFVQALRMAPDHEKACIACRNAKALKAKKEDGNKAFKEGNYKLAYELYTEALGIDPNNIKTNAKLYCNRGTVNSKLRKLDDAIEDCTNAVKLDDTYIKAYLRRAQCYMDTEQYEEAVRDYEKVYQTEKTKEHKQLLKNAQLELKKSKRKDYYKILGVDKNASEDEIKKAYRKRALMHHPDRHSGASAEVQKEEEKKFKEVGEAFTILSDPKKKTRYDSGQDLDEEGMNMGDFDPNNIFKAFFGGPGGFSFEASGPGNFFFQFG
UniProt P23919, sequence (P23919 whole entry, looked up): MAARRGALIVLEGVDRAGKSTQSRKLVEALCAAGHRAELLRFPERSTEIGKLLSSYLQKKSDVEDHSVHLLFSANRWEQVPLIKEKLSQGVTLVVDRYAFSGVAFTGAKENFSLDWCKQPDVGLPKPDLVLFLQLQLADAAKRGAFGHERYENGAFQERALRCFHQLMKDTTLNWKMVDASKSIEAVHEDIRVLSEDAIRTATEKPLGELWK
UniProt O60231, sequence (O60231 whole entry, looked up): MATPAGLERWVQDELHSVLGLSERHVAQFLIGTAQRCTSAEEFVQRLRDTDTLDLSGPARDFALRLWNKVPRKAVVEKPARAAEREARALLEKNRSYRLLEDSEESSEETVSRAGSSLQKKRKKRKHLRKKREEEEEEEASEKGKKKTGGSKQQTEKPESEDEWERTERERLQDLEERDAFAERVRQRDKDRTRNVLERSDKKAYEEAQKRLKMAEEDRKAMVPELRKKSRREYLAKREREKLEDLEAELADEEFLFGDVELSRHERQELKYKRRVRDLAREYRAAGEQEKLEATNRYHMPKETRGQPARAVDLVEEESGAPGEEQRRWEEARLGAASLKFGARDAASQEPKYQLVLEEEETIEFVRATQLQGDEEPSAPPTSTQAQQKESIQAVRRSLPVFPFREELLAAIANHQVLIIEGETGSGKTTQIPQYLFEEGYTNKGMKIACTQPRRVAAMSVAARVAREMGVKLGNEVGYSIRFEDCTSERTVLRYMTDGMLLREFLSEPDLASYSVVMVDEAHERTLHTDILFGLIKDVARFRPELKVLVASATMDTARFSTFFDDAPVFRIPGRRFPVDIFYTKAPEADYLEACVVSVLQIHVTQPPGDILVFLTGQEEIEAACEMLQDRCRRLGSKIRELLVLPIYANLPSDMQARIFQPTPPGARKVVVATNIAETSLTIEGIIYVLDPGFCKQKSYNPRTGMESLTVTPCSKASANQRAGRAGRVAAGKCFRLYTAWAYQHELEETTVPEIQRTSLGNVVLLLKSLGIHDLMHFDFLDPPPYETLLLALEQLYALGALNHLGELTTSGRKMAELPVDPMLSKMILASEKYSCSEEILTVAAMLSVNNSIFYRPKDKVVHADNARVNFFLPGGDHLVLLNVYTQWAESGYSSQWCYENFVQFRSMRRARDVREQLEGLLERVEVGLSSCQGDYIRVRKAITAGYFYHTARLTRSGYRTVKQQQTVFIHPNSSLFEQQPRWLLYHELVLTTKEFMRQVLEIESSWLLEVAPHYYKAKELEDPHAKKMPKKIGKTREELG
UniProt Q9BPY3, sequence (Q9BPY3 whole entry, looked up): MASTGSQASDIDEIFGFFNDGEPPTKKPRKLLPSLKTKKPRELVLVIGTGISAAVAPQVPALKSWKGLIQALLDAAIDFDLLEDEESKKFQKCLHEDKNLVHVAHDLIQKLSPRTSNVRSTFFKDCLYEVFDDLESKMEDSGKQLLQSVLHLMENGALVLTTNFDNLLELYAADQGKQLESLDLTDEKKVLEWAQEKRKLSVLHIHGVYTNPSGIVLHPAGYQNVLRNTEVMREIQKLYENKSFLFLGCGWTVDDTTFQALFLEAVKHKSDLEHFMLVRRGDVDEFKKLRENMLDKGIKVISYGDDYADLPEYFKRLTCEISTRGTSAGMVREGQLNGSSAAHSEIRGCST
UniProt Q96A65, sequence (Q96A65 whole entry, looked up): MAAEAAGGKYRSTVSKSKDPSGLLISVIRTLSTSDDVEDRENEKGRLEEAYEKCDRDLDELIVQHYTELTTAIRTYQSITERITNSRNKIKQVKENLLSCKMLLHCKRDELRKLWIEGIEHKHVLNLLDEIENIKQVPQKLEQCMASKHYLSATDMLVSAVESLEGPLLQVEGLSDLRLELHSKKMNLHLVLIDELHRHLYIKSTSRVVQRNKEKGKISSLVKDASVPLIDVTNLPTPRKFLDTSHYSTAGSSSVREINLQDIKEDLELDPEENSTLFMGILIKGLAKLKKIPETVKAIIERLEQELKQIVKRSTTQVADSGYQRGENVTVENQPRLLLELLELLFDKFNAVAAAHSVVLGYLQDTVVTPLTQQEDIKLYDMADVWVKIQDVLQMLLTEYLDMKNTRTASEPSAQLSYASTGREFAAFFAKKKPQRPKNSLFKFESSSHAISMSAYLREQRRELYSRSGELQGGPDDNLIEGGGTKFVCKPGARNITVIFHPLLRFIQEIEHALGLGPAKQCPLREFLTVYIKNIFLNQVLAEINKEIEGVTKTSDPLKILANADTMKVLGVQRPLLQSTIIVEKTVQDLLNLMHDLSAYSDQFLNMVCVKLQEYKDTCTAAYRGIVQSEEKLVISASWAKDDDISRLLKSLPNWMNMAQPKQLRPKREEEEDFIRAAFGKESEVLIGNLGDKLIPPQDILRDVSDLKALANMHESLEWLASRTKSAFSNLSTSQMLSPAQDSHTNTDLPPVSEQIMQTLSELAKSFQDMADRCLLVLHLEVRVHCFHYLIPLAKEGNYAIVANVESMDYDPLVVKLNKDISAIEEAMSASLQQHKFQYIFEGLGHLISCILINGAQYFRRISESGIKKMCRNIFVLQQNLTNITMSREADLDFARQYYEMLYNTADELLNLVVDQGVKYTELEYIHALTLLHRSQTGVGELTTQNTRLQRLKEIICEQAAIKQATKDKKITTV
UniProt Q6P3W2, sequence (Q6P3W2 whole entry, looked up): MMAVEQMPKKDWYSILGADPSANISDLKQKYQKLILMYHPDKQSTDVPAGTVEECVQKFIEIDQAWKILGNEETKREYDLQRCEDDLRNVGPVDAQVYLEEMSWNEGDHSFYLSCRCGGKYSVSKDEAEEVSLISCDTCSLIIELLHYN

Compound in one assay: CC1=CC=C(C=C1)SC2=C3C=C(SC3=CN=C2)C(=O)N
The assay is described as follows: log2 fold change, soluble protein after heating vs DMSO (PISA); higher = thermal stabilisation; K562 cells, 10 uM, 30 min; active = over 0.2 and 3.5 SD of the protein, either way, in both replicates (recomputed). The gist of the method:
(§1)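 For each measurement, 10 μM compound was applied for 30 min to K562 cells at 2×10^6 cells/mL. Aliquots were heated for 3 min across 48°C-58°C, pooled, and extracted in PBS with 0.5% NP-40 at 4°C; the supernatant after 21,000xg for 90 min was soluble protein. This was quantified by TMTpro 16plex LC-MS/MS with channel sums equalised, and thermal stability was reported relative to control samples from duplicates, on a log2 fold-change scale.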
Consider DNAJC7 (UniProt Q99615), for which the log2 fold change was 0.029.

In the case of EXOC4 (UniProt Q96A65), the log2 fold change was 0.021.

With EXOC7 (UniProt Q9UPT5), the log2 fold change is -0.014.

Regarding DPP8 (UniProt Q6V1X1), the log2 fold change was -0.031.

As to EIF4G1 isoform 8 (UniProt Q04637), the log2 fold change is 0.004.

Regarding DTWD2 (UniProt Q8NBA8), the log2 fold change is 0.197.

Consider ERLIN1 (UniProt O75477), for which the log2 fold change was 0.028.

As to DMAC1 (UniProt Q96GE9), the log2 fold change is 0.116.

DYRK1A isoform 2 (UniProt Q13627): the log2 fold change is 0.003.

With ECH1 (UniProt Q13011), the log2 fold change is 0.044.

In the case of EHBP1L1 (UniProt Q8N3D4), the log2 fold change was -0.003.

Turning to CWC27 (UniProt Q6UX04), the log2 fold change is 0.002.

With EEF1G isoform 2 (UniProt P26641), the log2 fold change was 0.014.

DLD (UniProt P09622): the log2 fold change was 0.008.

DTWD1 (UniProt Q8N5C7): the log2 fold change was 0.023.

CTSV (UniProt O60911): the log2 fold change was 0.

For the target FAM122A (UniProt Q96E09), the log2 fold change was 0.045.

As for DTNBP1 (UniProt Q96EV8), the log2 fold change is 0.001.

Consider ERLIN2 (UniProt O94905), for which the log2 fold change is 0.009.

Regarding EIF3J (UniProt O75822), the log2 fold change is -0.005.

CTSB (UniProt P07858): the log2 fold change is 0.022.

Take CTU1 (UniProt Q7Z7A3): the log2 fold change was 0.061.

Turning to DHRS7B (UniProt Q6IAN0), the log2 fold change is -0.049.

Turning to EIF4A1 (UniProt P60842), the log2 fold change was 0.061.

Turning to DNAJC24 (UniProt Q6P3W2), the log2 fold change was 0.104.

DCUN1D1 (UniProt Q96GG9): the log2 fold change was 0.022.

For DCAF10 (UniProt Q5QP82), the log2 fold change is -0.015.

As to DBR1 (UniProt Q9UK59), the log2 fold change was 0.007.

On to EOGT (UniProt Q5NDL2), for which the log2 fold change was -0.088.

In the case of EIF2AK1 (UniProt Q9BQI3), the log2 fold change is 0.079.

Consider DHCR24 (UniProt Q15392), for which the log2 fold change is -0.003.

For DTYMK (UniProt P23919), the log2 fold change is 0.

In the case of ELOVL1 (UniProt Q9BW60), the log2 fold change is 0.064.

As to FAM118B (UniProt Q9BPY3), the log2 fold change was 0.037.

EED, A0A5F9ZI63: the log2 fold change was -0.012.

For the target DHRS3 (UniProt O75911), the log2 fold change is 0.019.

As for EIF4E2 (UniProt O60573), the log2 fold change is 0.061.

Regarding DHX16 (UniProt O60231), the log2 fold change was 0.024.

In the case of ESYT1 isoform 2 (UniProt Q9BSJ8), the log2 fold change was -0.007.

In the case of FAM114A2 (UniProt Q9NRY5), the log2 fold change was 0.038.

Compound in another assay: CC1=NC(=CC=C1)C2=C(N=C(N2)C(C)(C)C)C3=CC4=NC=CN=C4C=C3
The assay is described as above. Put shortly:
as §1
On to DNAJC7 (UniProt Q99615), for which the log2 fold change was 0.042.

Regarding EXOC4 (UniProt Q96A65), the log2 fold change was 0.001.

For the target EXOC7 (UniProt Q9UPT5), the log2 fold change is -0.05.

On to DPP8 (UniProt Q6V1X1), for which the log2 fold change was 0.021.

In the case of EIF4G1 isoform 8 (UniProt Q04637), the log2 fold change is 0.006.

For the target DTWD2 (UniProt Q8NBA8), the log2 fold change is -0.048.

Take ERLIN1 (UniProt O75477): the log2 fold change is -0.01.

Turning to DMAC1 (UniProt Q96GE9), the log2 fold change was 0.005.

As for DYRK1A isoform 2 (UniProt Q13627), the log2 fold change was -0.005.

With ECH1 (UniProt Q13011), the log2 fold change is 0.014.

As to EHBP1L1 (UniProt Q8N3D4), the log2 fold change is -0.043.

As for CWC27 (UniProt Q6UX04), the log2 fold change was 0.021.

In the case of EEF1G isoform 2 (UniProt P26641), the log2 fold change is 0.049.

For the target DLD (UniProt P09622), the log2 fold change was 0.013.

On to DTWD1 (UniProt Q8N5C7), for which the log2 fold change is 0.081.

As to CTSV (UniProt O60911), the log2 fold change was -0.017.

Consider FAM122A (UniProt Q96E09), for which the log2 fold change is -0.006.

As for DTNBP1 (UniProt Q96EV8), the log2 fold change was 0.055.

With ERLIN2 (UniProt O94905), the log2 fold change is -0.037.

For the target EIF3J (UniProt O75822), the log2 fold change was 0.039.

For the target CTSB (UniProt P07858), the log2 fold change is 0.029.

Regarding CTU1 (UniProt Q7Z7A3), the log2 fold change is 0.059.

Regarding DHRS7B (UniProt Q6IAN0), the log2 fold change was -0.001.

Consider EIF4A1 (UniProt P60842), for which the log2 fold change is 0.049.

As to DNAJC24 (UniProt Q6P3W2), the log2 fold change is 0.008.

For the target DCUN1D1 (UniProt Q96GG9), the log2 fold change is 0.078.

Consider DCAF10 (UniProt Q5QP82), for which the log2 fold change is -0.009.

Consider DBR1 (UniProt Q9UK59), for which the log2 fold change is 0.049.

As for EOGT (UniProt Q5NDL2), the log2 fold change was -0.052.

In the case of EIF2AK1 (UniProt Q9BQI3), the log2 fold change is -0.019.

With DHCR24 (UniProt Q15392), the log2 fold change was -0.043.

On to DTYMK (UniProt P23919), for which the log2 fold change is 0.015.

Take ELOVL1 (UniProt Q9BW60): the log2 fold change was 0.044.

As to FAM118B (UniProt Q9BPY3), the log2 fold change is 0.055.

As to EED, A0A5F9ZI63, the log2 fold change is -0.019.

DHRS3 (UniProt O75911): the log2 fold change was 0.027.

As for EIF4E2 (UniProt O60573), the log2 fold change is 0.089.

As to DHX16 (UniProt O60231), the log2 fold change is 0.036.

Regarding ESYT1 isoform 2 (UniProt Q9BSJ8), the log2 fold change is 0.003.

Take FAM114A2 (UniProt Q9NRY5): the log2 fold change is 0.022.
